# Results taken from PubChem BioAssay.
# Active and inactive are the calls of the source.
# Columns and labels:
# [1] = small molecules captured by biotinylated probe aFSTL3 – biochemical, small-molecule microarray, fluorescence 635/667, stem cell growth factor project, primary screen (AID 1064); conditions: higher = more signal;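 further: measures binding of the biotinylated anti-FSTL3 antibody to printed compounds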
# [2] = binders from COS7 lysate, DM2A8 probe, primary screen, torsin A project, cell lysate, small-molecule microarray, fluorescence 635/667 (AID 1065); conditions: higher = more signal, COS7 lysate expressing mutant human TOR1A
# [3] = small molecules captured by biotinylated probe aFGF2 – biochemical, small-molecule microarray, fluorescence 635/667, stem cell growth factor project, primary screen (AID 1067); conditions: higher = more signal;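 further: measures binding of biotinylated aFGF2 protein to printed compounds on slides; z-score merges feature fluorescence and signal-to-noise across triplicate slides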
# [4] = small molecules captured by biotinylated probe aFGF10 – biochemical, small-molecule microarray, fluorescence 635/667, stem cell growth factor project, primary screen (AID 1071); conditions: higher = more signal;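 further: score merges 667 nm spot intensity and signal to noise from triplicate slides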
# [5] = biological target: Neurogenic locus notch homolog protein 2 (Homo sapiens) (UniProt Q04721); assay: small molecules binding Notch2 protein – biochemical, small-molecule microarray, 635 nm fluorescence, stem cell growth factors, primary screen (AID 1073); conditions: higher = more signal
# [6] = biological target: Pro-neuregulin-1, membrane-bound isoform (Homo sapiens) (UniProt Q02297); assay: small molecules binding neuregulin-1 protein – biochemical, small-molecule microarray, fluorescence 635/667, psychiatric disease protein project, primary screen (AID 1075); conditions: NRG1 binding, 635 nm fluorescence, higher = more signal;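 further: score combines 667 nm spot fluorescence with signal to noise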
# Pro-neuregulin-1, membrane-bound isoform (Homo sapiens), sequence (Q02297 whole entry, looked up, the tested form may be a part, canonical isoform): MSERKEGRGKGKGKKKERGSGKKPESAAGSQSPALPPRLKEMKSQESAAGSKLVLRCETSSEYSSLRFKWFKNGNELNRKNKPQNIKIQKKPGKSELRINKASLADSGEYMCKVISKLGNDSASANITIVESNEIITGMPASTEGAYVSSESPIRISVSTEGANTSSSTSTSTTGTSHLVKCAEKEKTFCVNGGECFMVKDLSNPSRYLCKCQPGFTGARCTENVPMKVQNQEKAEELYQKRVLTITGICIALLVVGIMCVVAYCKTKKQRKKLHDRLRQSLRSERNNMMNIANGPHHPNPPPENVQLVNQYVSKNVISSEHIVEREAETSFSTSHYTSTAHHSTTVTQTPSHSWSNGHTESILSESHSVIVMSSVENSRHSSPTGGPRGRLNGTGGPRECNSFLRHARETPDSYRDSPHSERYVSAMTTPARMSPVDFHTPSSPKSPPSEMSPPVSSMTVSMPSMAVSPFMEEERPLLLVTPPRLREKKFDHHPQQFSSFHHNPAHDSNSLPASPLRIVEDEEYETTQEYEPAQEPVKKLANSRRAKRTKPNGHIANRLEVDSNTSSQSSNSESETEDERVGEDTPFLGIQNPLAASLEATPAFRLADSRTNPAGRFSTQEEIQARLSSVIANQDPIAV
# [7] = test system: Neuregulin-1 EGF-like domain; assay: small molecules binding NRG1 EGF domain – biochemical, small-molecule microarray, 635 nm fluorescence, primary screen (AID 1081); conditions: higher = more signal;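 further: binding of the protein to compounds printed on small-molecule microarray slides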
# [8] = FRG1 expression reporter modulators in myotubes – cell-based, C2C12 myotubes, firefly/Renilla luciferase, luminescence, FRG1 inhibition for FSHD, primary screen (AID 1084); conditions: FRG1 promoter luciferase, higher = more signal, called active from +8 up or from −8 down
# [9] = small molecules captured by biotinylated probe aFST – biochemical, small-molecule microarray, fluorescence 635/667, stem cell growth factor project, primary screen (AID 1086); conditions: higher = more signal;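 further: score merges 667 nm fluorescence with signal-to-noise of each printed compound spot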
# [10] = binders of probe aHhip on microarray, primary screen, stem cell growth factor project, biochemical, small-molecule microarray, fluorescence 635/667 (AID 1087); conditions: higher = more signal;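 further: score merges spot fluorescence at 667nm with spot signal to noise ratio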
# [11] = test system: PRMT1 (protein arginine N-methyltransferase 1); assay: small molecules binding arginine methyltransferase PRMT1 – biochemical, small-molecule microarray, 635 nm fluorescence, primary screen (AID 1088); conditions: higher = more signal;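 further: binding of Prmt1 protein to compounds spotted on small-molecule microarray slides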
# [12] = growth effects on S. cerevisiae YJM789 – YJM789 clinical isolate, OD600, 24 h, basal, primary screen (AID 1089); conditions: higher = more signal, called active from +8 up or from −8 down;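 further: growth of clinical yeast isolate S. cerevisiae YJM 789 seeded 1000 cells per well; test concentration not given here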
# [13] = S. pombe growth modifiers, basal conditions – strain 972, OD600, 24 h, no modulator, primary screen (AID 1090);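 further: basal condition with compound alone and no growth modifier present; test concentration not given here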; conditions: S. pombe 972 growth, higher = more signal, called active from +8 up or from −8 down
# [14] = budding yeast growth modifiers under rapamycin – strain BY4716, OD600, 96 h, primary screen (AID 1091); further: test concentration not given here; conditions: S. cerevisiae BY4716 + rapamycin, higher = more signal, called active from +8 up or from −8 down
# [15] = biological target: Torsin-1A-interacting protein 2 (Homo sapiens) (UniProt Q8NFQ8); assay: small molecules binding lysate-expressed LULL1 – cell lysate, human LULL1 lysate, 635/667 nm fluorescence, primary screen (AID 1092); conditions: small-molecule microarray, hLULL1 lysate binding, 635 nm fluorescence; higher = more signal;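 further: probe is lysate of COS7 cells overexpressing human LULL1; score merges per-feature 667 nm fluorescence with signal-to-noise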
# Torsin-1A-interacting protein 2 (Homo sapiens), sequence (Q8NFQ8 whole entry, looked up): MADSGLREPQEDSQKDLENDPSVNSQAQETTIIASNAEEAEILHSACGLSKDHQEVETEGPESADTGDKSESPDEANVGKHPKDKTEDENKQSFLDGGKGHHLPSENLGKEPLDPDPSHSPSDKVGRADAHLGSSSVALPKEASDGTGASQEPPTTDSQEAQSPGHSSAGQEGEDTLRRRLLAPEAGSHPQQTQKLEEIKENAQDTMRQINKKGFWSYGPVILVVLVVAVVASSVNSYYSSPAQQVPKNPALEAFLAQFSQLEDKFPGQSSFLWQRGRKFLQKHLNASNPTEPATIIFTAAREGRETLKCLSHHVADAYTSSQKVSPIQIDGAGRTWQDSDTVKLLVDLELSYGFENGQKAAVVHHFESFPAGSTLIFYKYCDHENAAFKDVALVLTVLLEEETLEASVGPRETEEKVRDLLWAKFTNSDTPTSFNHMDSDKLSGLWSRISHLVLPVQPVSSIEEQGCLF
# [16] = optical density change of DRC41 E. coli – strain DRC41, OD650, 24 h, E. coli filamentation project, primary screen (AID 1093);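 further: MC1000 strain lacking acrAB efflux and sulA so SOS filamentation is blocked; test concentration not given here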; conditions: E. coli DRC41 growth, higher = more signal, called active from +8 up or from −8 down
# [17] = probe aLefty2 binding to arrayed compounds – biochemical, biotinylated probe, 635/667 nm fluorescence, primary screen (AID 1094); conditions: small-molecule microarray, higher = more signal;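 further: score merges spot fluorescence near 667 nm with spot signal-to-noise ratio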
# [18] = test system: Noggin (protein binding on small-molecule microarray); assay: small molecules binding Noggin protein – biochemical, 635/667 nm fluorescence, primary screen (AID 1095); conditions: 635 nm fluorescence, higher = more signal;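 further: score merges 667 nm feature fluorescence with signal to noise over triplicate slides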
# [19] = biological target: Neurogenic locus notch homolog protein 3 (Homo sapiens) (UniProt Q9UM47); assay: small molecules binding NOTCH3 protein – biochemical, 635/667 nm fluorescence, primary screen (AID 1096); conditions: small-molecule microarray, 635 nm fluorescence, higher = more signal
# Neurogenic locus notch homolog protein 3 (Homo sapiens), sequence (Q9UM47 whole entry, looked up): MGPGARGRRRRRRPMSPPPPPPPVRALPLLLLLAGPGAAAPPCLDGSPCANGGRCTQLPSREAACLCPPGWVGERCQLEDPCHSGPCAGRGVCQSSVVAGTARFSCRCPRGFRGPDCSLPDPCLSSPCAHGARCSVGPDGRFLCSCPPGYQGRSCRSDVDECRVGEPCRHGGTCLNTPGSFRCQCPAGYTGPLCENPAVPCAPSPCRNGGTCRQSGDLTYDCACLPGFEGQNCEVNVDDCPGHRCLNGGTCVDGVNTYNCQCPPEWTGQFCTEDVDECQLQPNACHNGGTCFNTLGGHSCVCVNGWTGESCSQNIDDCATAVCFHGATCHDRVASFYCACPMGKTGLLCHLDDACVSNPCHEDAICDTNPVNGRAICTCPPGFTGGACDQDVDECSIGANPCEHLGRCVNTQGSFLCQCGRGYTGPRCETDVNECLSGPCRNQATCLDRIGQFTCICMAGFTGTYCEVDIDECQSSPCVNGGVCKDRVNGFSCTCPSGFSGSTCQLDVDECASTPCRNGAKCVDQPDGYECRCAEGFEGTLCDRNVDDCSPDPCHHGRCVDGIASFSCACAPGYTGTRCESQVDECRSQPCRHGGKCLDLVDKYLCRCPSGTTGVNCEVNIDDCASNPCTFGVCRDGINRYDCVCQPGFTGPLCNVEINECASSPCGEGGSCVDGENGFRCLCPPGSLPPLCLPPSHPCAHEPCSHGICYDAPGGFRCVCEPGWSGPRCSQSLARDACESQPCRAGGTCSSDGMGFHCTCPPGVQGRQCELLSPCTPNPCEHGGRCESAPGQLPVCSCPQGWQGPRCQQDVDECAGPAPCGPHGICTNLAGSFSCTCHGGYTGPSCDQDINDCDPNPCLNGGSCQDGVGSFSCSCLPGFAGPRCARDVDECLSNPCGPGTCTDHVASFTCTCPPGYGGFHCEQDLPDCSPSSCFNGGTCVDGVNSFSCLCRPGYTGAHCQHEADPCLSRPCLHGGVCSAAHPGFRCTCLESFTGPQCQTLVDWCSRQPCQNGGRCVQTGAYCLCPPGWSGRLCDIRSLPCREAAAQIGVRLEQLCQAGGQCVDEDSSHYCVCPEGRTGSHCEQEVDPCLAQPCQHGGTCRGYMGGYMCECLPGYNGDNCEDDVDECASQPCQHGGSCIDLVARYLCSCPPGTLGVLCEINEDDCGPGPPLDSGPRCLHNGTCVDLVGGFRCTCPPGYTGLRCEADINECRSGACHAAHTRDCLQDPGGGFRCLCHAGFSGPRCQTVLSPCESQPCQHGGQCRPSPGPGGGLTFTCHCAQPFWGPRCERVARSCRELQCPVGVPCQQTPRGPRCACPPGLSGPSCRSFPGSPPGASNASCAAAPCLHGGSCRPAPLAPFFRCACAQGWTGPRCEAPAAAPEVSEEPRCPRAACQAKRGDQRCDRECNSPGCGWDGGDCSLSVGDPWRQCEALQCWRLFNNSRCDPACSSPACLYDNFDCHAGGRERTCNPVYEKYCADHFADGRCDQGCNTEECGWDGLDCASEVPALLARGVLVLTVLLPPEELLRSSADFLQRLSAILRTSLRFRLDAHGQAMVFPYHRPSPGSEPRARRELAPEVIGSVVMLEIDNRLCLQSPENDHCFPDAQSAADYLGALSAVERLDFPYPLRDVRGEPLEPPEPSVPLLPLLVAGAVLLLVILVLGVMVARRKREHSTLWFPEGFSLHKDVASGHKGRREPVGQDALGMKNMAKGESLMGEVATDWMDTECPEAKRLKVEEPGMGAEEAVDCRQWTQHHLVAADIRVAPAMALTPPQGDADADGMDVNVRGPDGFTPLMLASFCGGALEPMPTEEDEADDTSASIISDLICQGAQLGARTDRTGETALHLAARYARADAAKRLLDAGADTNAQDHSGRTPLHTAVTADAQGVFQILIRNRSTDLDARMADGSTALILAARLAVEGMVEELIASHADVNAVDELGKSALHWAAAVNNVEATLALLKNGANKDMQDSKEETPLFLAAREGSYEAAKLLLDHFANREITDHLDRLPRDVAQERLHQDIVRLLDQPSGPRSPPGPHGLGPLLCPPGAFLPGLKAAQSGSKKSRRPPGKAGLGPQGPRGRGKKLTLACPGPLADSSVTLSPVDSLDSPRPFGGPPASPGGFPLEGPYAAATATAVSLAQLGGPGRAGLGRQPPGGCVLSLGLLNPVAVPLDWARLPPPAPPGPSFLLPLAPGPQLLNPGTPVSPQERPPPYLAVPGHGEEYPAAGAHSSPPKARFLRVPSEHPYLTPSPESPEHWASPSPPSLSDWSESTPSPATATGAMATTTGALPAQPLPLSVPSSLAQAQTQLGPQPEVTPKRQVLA
# [20] = probe aEGFR binding to arrayed compounds – biochemical, biotinylated probe, 635/667 nm fluorescence, primary screen (AID 1097); conditions: small-molecule microarray, higher = more signal;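 further: probe is a biotinylated anti-EGFR antibody binding compounds printed on slides; score combines fluorescence near 667 nm and signal to noise of each spot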
structure (smiles),measurement,setting,value
COCCCNC(=O)[C@@]1(CCC(=O)OC(C)(C)C)COC(c2ccc(OCCCO)cc2)=N1,composite z-score,[1],-0.0885
same,composite z-score,[2],0.355
same,composite z-score,[3],-0.0659
same,composite z-score,[4],0.611
same,composite z-score,[5],0.844
same,composite z-score,[6],1.63
same,composite z-score,[7],1.21
same,z-score,[8],-0.604 (inactive)
same,composite z-score,[9],0.579
same,composite z-score,[10],-0.12
same,composite z-score,[11],1.59
same,z-score,[12],-0.649 (inactive)
same,z-score,[13],0.132 (inactive)
same,z-score,[14],-2.07 (inactive)
same,composite z-score,[15],3.51
same,z-score,[16],0.488 (inactive)
same,composite z-score,[17],-0.0906
same,composite z-score,[18],0.337
same,composite z-score,[19],0.571
same,composite z-score,[20],-0.13
COc1ccc(CCNC(=O)[C@@H]2c3ccccc3C(=O)N(Cc3ccccc3OC)[C@H]2c2ccc(CO)cc2)cc1,composite z-score,[1],-0.26
same,composite z-score,[2],0.678
same,composite z-score,[3],0.0021
same,composite z-score,[4],0.131
same,composite z-score,[5],1.03
same,composite z-score,[6],1.29
same,composite z-score,[7],1.31
same,z-score,[8],-2.5 (inactive)
same,composite z-score,[9],0.428
same,composite z-score,[10],-0.266
same,composite z-score,[11],1.53
same,z-score,[12],-1.23 (inactive)
same,z-score,[13],0.294 (inactive)
same,z-score,[14],-0.323 (inactive)
same,composite z-score,[15],2.62
same,z-score,[16],-0.1 (inactive)
same,composite z-score,[17],-0.172
same,composite z-score,[18],0.0564
same,composite z-score,[19],0.852
same,composite z-score,[20],-0.105
O=C1[C@H]2C=C(I)[C@H](C[C@@H]2c2ccccc2)[C@@]12CO2,composite z-score,[1],-0.372
same,composite z-score,[2],-0.0809
same,composite z-score,[3],-0.104
same,composite z-score,[4],-0.142
same,composite z-score,[5],0.0878
same,composite z-score,[6],-0.165
same,composite z-score,[7],-0.507
same,z-score,[8],1.55 (inactive)
same,composite z-score,[9],0.281
same,composite z-score,[10],-0.214
same,composite z-score,[11],0.298
same,z-score,[12],-3.2 (inactive)
same,z-score,[13],-19.3 (active)
same,z-score,[14],-2.84 (inactive)
same,composite z-score,[15],-0.0459
same,z-score,[16],-0.924 (inactive)
same,composite z-score,[17],-0.238
same,composite z-score,[18],0.355
same,composite z-score,[19],-0.183
same,composite z-score,[20],-0.139
C=CCC(OC(C)=O)[C@@H]1[C@@H](N(Cc2cccc3ccccc23)C(=O)Cc2ccc(OC)cc2)c2cc(OCCCO)ccc2N1C(=O)c1ccc2ccccc2c1 (stereo not given in full),composite z-score,[1],0.175
same,composite z-score,[2],0.737
same,composite z-score,[3],-0.052
same,composite z-score,[4],0.113
same,composite z-score,[5],-0.451
same,composite z-score,[6],-0.0627
same,composite z-score,[7],-0.805
same,z-score,[8],-1.75 (inactive)
same,composite z-score,[9],0.0737
same,composite z-score,[10],-0.337
same,composite z-score,[11],1.14
same,z-score,[12],-1.12 (inactive)
same,z-score,[13],0.098 (inactive)
same,z-score,[14],-1.35 (inactive)
same,composite z-score,[15],1.06
same,z-score,[16],1.1 (inactive)
same,composite z-score,[17],-0.0042
same,composite z-score,[18],0.115
same,composite z-score,[19],0.373
same,composite z-score,[20],-0.0967
O=C(NCc1ccccc1)[C@@H]1c2ccccc2C(=O)N(Cc2cc(C(F)(F)F)cc(C(F)(F)F)c2)[C@H]1c1ccc(CO)cc1,composite z-score,[1],-0.501
same,composite z-score,[2],1.62
same,composite z-score,[3],-0.118
same,composite z-score,[4],0.409
same,composite z-score,[5],0.685
same,composite z-score,[6],0.71
same,composite z-score,[7],1.27
same,z-score,[8],-0.354 (inactive)
same,composite z-score,[9],0.423
same,composite z-score,[10],0.0505
same,composite z-score,[11],1.53
same,z-score,[12],0.744 (inactive)
same,z-score,[13],-0.077 (inactive)
same,z-score,[14],0.296 (inactive)
same,composite z-score,[15],2.55
same,z-score,[16],-1 (inactive)
same,composite z-score,[17],-0.0512
same,composite z-score,[18],1.37
same,composite z-score,[19],1.12
same,composite z-score,[20],0.0453
